SRC3 inh = SRC3 coactivator transcriptional activity inhibitors, primary screen, cell-based, luminescence. Nuclear receptor coactivator 3 (Homo sapiens), Q9Y6Q9. HEK293 GAL4-SRC3 luciferase reporter. inhibition, % at 3.6 µM. 360,000 tested, 0.17% active;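 active = inhibition above a per-campaign cutoff, the mean of all compounds plus 3 SD, cut at about 60% in these data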;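 note: 0% = DMSO-treated cells and 100% = gossypol-treated cells at 36 µM; higher means less SRC3-driven luciferase light from the GAL4 reporter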
NR2F2 inh = NR2F2 transcriptional activity inhibitors, primary screen, cell-based, luciferase reporter, HEK293T, luminescence | COUP transcription factor 2 (Homo sapiens), P24468 | HEK293T NGFI-A luciferase reporter | inhibition, % at 8.6 µM | 370,000 tested, 0.7% active;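 active = inhibition above a per-plate cutoff, mean inhibition of test wells between control levels plus 3 SD, cut at about 38% in these data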;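 note: cells cotransfected with COUP-TFII expression vector driving the NGFI-A reporter; 0% = median of COUP-TF2 test wells and 100% = reporter-only cells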
Target sequence (P24468 whole entry, looked up): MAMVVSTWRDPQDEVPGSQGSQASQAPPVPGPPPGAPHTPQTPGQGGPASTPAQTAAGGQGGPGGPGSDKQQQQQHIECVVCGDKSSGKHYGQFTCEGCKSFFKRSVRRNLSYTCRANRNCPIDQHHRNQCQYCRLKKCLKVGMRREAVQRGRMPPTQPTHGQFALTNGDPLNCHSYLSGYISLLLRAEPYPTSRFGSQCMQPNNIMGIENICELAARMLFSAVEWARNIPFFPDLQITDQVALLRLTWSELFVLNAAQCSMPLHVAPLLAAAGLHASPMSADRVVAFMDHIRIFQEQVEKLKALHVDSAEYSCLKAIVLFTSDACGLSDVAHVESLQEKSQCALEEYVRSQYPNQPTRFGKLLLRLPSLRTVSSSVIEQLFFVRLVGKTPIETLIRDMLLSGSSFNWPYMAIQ
GalR3 antag = GalR3 antagonists in HEK293 cells, primary screen, cell-based, fluorescence readout; 360,000 tested, 0.44% active; HEK293 GalR3-CNG cAMP membrane potential fluorescence; galR3 body fused to GalR1 C-terminus; inhibition, % at 3 µM;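 active = inhibition above the screen-wide average plus 3 SD, cut at about 13% in these data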;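 note: forskolin and galanin both at EC90 stimulate the cells; cAMP rise reported by CNG channel membrane potential dye signal; 0% = forskolin plus galanin with DMSO and 100% = forskolin alone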
NCOA1 inh = SRC1 coactivator transcriptional activity inhibitors, primary screen, cell-based, luminescence; AID 588354, 2011; inhibition, % at 3.6 µM; 360,000 tested, 0.12% active; HEK293 GAL4-SRC1 luciferase reporter; Nuclear receptor coactivator 1 (Homo sapiens), Q15788;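 active = inhibition above the campaign mean plus 3 SD, with each screening campaign given its own cutoff, cut at about 60% in these data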;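 note: 0% = DMSO treated cells and 100% = gossypol at 36 µM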
NR5A2 inv ag = LRH-1 (NR5A2) inverse agonists, primary screen, cell-based, luminescence, HEK293T, StAR-luciferase reporter; Nuclear receptor subfamily 5 group A member 2 (Homo sapiens), O00482; LRH-1 transfected, 24 h; inhibition, % at 3.6 µM; 360,000 tested, 0.13% active; AID 602396, 2012;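 active = inhibition above the mean inhibition of all tested compounds plus 3 SD, cut at about 73% in these data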;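 note: 0% = DMSO wells and 100% = reporter-only cells lacking LRH-1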
NCOA2 inhibitor = inhibition of GAL4-SRC2 driven luciferase reporter, primary screen, SRC2 inhibitor project, cell-based, luminescence; Nuclear receptor coactivator 2 (Homo sapiens), Q15596; HEK293 GAL4-SRC2 luciferase reporter; inhibition, % at 9 µM; 370,000 tested, 0.17% active;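 active = inhibition above the mean inhibition of all tested compounds plus 3 SD, set per campaign, cut at about 52% in these data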;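 note: 0% = DMSO treated cells and 100% = cells given Gossypol at 36 µM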
VP16 Luc counter = Gal4-VP16 luciferase reporter inhibitors, counter-screen for COUP-TFII antagonist project, cell-based, luminescence, HEK293 | shares compounds with NR2F2 inh | 2,500 tested, 25% active | inhibition, % at 8.5 µM; in the data active = inhibition above about 13%
COUP-TFII conf = NR2F2 transcriptional activity inhibitors, confirmation, cell-based, luciferase reporter, HEK293, triplicate. shares compounds with NR2F2 inh. HEK293 NGFI-A luciferase reporter, luminescence. inhibition, % at 8.5 µM. 2,500 tested, 45% active. AID 687008, 2013;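 active = mean inhibition over three repeats above a set limit taken from the earlier primary screen, cut at about 38% in these data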;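 note: 100% = cells given the luciferase reporter alone without the COUP-TF2 vector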
An asterisk follows results filed as active; · = no result shown. In the library only some 1.1% were active in any assay of this set; here they are far more common.

SMILES	SRC3 inh	NR2F2 inh	GalR3 antag	NCOA1 inh	NR5A2 inv ag	NCOA2 inhibitor	VP16 Luc counter	COUP-TFII conf
COc1ccc(NS(=O)(=O)c2cccc(C(=O)NN=Cc3ccc(OC)cc3OC)c2)cc1	-2	38*	-4	0	-1	9	-7	-5
Cc1cccc(Nc2nc(-c3c(C)nc4ccccn34)cs2)c1	37	53*	-4	11	18	8	-6	44*
CN1CCN(c2ccc(CNS(=O)(=O)c3ccccc3)cc2)CC1	5	21	2	2	6	-3	·	·
CCCCN(C(=O)CCC(=O)O)C1CC(=O)N(c2ccc(OCCC)cc2)C1=O (stereo not drawn)	5	-10	2	2	-9	-2	·	·
N#Cc1ccccc1COC(=O)c1cc(S(=O)(=O)N2CCOCC2)ccc1F	-4	-4	0	-29	-1	-6	·	·
O=C(O)c1ccc(N/N=C/c2ccncc2)cc1	-29	-17	-10	-4	-50	-9	·	·
CC(C)(O)C#Cc1ccc(C(=O)N2CCN(c3ccc([N+](=O)[O-])cc3)CC2)cc1	-3	38*	-3	22	18	29	6	24
Nc1nonc1C(=O)NCCNCc1cc(Br)ccc1OCc1ccc(F)cc1	21	50*	-8	8	25	38	3	8
Brc1ccc(-c2c[n+]3c(n2-c2ccccc2)SCC3)cc1	11	18	-4	9	3	9	·	·
CCOC(=O)c1ccc(NC(=O)c2nc(S(=O)(=O)Cc3ccccc3)ncc2Cl)cc1	-74	6	-7	-44	-33	-26	·	·
COc1ccc2c(c1)N(C)/C(=C/c1cccc[n+]1C)S2	38	56*	-10	21	41	-5	-4	21
CCN1/C(=C/c2cccc[n+]2C)Sc2ccc(OC)cc21	30	77*	-9	24	38	22	-4	46*
COc1ccc(N2CC(C)Cn3c2nc2c3c(=O)n(CCN3CCOCC3)c(=O)n2C)cc1 (stereo not drawn)	4	8	-1	6	-6	-15	·	·
CC(=O)c1cccc(NS(=O)(=O)c2ccc(-c3cnc(C4CC4)o3)cc2)c1	28	44*	4	16	37	15	3	47*
Cc1cccc(OCC(=O)Nc2ccc(N3CCN(C(=O)c4ccco4)CC3)cc2)c1	23	64*	8	-24	20	2	1	34
CCOC(=O)N1CCN(C(=O)C2c3cc(OC)c(OC)cc3C(=O)N3CCc4ccccc4C23)CC1 (stereo not drawn)	2	14	-7	-5	5	-22	·	·
CCC(NC(=O)CCc1c(C)c2cc3c4c(oc3cc2oc1=O)CCCC4)C(=O)O (stereo not drawn)	11	40*	-11	13	4	65*	46*	42*
Cc1nc2ccccn2c1C(=O)NNS(=O)(=O)c1ccc(C(C)(C)C)cc1	13	46*	-10	13	22	3	3	34
C#CCN(C[C@@H]1[C@@H](OC(=O)NC2CCCC2)[C@@H](OC(=O)NC2CCCC2)Cn2c(=O)ccc(=O)n21)S(=O)(=O)c1ccc(C)cc1	-30	34	-8	-6	26	-30	·	·
COc1cc(-c2noc(CCCC(=O)Nc3ccc(C(N)=O)cc3)n2)cc(OC)c1OC	-9	-20	-1	-9	-21	-17	·	·
O=C(CSc1ccc(-c2ccco2)nn1)NCCc1ccccc1	-9	2	2	-7	14	-7	·	·
Cc1ccc(S(=O)(=O)CC2CSc3nc(N)cc(=O)n32)cc1 (stereo not drawn)	-5	-8	6	-13	-2	3	·	·
S=C(Nc1ccc(Nc2ccccc2)cc1)Nc1ccccn1	18	39*	4	-21	8	-24	-30	16
COc1ccc(NCc2nnc(SCC(=O)Nc3ccc(OC)cc3)n2C)cc1	-1	4	-5	-30	1	-14	·	·
CCCc1nnc(NC(=O)C(C)N2C(=O)C3C4C=CC(C4)C3C2=O)s1 (stereo not drawn)	-35	3	0	-6	12	-17	·	·
SMILES	SRC3 inh	NR2F2 inh	GalR3 antag	NCOA1 inh	NR5A2 inv ag	NCOA2 inhibitor	VP16 Luc counter	COUP-TFII conf
COc1ccc2c(c1)sc1nc(-c3ccccc3)cn12	13	47*	3	5	-1	61*	47*	40*
CN(c1ccccc1)S(=O)(=O)c1ccc(Cl)c(C(=O)Nc2ccncc2)c1	25	40*	-4	17	15	36	1	2
COc1ccccc1CNc1nc(NCc2ccccc2OC)c2sccc2n1	2	53*	-6	-4	2	16	4	26
CCN(C[C@H]1N[C@@](C)(C(=O)OC)[C@H]2C(=O)N(C)C(=O)[C@@H]12)C(C)=O	10	-7	-5	-10	2	-16	·	·
O=C1CCCCC1Sc1nnc(-c2ccc3c(c2)OCO3)o1 (stereo not drawn)	45	64*	-8	43	9	57*	22*	59*
CCc1c(-c2ccccc2OC)ncn1Cc1cccc(-c2ccccc2)c1	·	51*	-6	·	19	28	6	16
CCn1c(SCC(=O)NC)nnc1C(C)C	1	19	1	-9	-6	6	·	·
CCOC(=O)Cc1csc(NC(=O)CSc2nnc(Cc3csc(N)n3)n2C)n1	7	-3	3	-6	1	-5	·	·
COCCC(=O)Nc1ccc2c(c1)CN(C(=O)CSC)CC2	18	-16	4	-4	6	11	·	·
O=C(Cn1cnc2ccccc21)Nc1ccc2c(c1)OCCCO2	5	39*	-10	6	10	10	-24	9

Screening data: PubChem BioAssay, The Scripps Research Institute Molecular Screening Center
